# Experimental data reported in PubChem BioAssay.
# The source made the active and inactive calls.
# Assays:
# [1] = tested on: Plasmodium falciparum Sir2 (PF13_0152, Sir2A); experiment: pfSir2 binders on small-molecule microarrays, primary screen, biochemical, small-molecule microarray, 635 nm fluorescence (AID 1098); conditions: small-molecule microarray binding, fluorescence 635 nm; higher = more signal;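 note: score merges spot fluorescence intensity with its signal-to-noise ratio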
# [2] = small-molecule microarray binders of probe aDKK1, primary screen, biochemical, biotinylated probe, 635/667 nm fluorescence (AID 1099); conditions: higher = more signal;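 note: score merges 667nm spot fluorescence with signal to noise across triplicate slides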
# [3] = small-molecule microarray binders of probe aCHRDL2, primary screen, biochemical, biotinylated probe, 635/667 nm fluorescence (AID 1100); conditions: higher = more signal
# [4] = splicing luciferase reporter signal modulators, primary screen, spliceosome inhibition project, cell-based, HEK293, splice +/- reporter (AID 1101); conditions: luminescence, 24 h, higher = more signal, called active from +8 up or from −8 down;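 note: HEK293 cells carrying a splicing-competent luciferase reporter gene; test concentration not given here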
# [5] = biological target: Fibroblast growth factor 10 (Homo sapiens) (UniProt O15520); experiment: FGF10 binders on small-molecule microarrays, primary screen, biochemical, small-molecule microarray, 635 nm fluorescence (AID 1102); conditions: FGF10 binding, fluorescence 635 nm, higher = more signal
# Sequence of Fibroblast growth factor 10 (Homo sapiens) (O15520 whole entry, looked up): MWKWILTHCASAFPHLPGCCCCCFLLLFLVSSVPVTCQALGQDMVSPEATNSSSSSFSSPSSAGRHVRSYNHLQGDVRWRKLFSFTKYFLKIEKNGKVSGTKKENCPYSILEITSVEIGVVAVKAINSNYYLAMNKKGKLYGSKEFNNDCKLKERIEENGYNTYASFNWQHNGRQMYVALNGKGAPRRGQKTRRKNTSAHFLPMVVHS
# [6] = tested on: glycogen synthase kinase-3 (GSK3A per assay name; protocol says GSK3B); experiment: GSK3 binders on small-molecule microarrays, primary screen, biochemical, small-molecule microarray, 635 nm fluorescence, GSK3A (AID 1103); conditions: small-molecule microarray binding, fluorescence 635 nm; higher = more signal; note: the record names both GSK3A and GSK3B
# [7] = biological target: Epidermal growth factor receptor (Homo sapiens) (UniProt P00533); experiment: EGFR binders on small-molecule microarrays, primary screen, biochemical, small-molecule microarray, 635 nm fluorescence (AID 1104); conditions: EGFR binding, higher = more signal;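 note: score merges 667 nm emission intensity with spot signal to noise over triplicate slides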
# Sequence of Epidermal growth factor receptor (Homo sapiens) (P00533 whole entry, looked up): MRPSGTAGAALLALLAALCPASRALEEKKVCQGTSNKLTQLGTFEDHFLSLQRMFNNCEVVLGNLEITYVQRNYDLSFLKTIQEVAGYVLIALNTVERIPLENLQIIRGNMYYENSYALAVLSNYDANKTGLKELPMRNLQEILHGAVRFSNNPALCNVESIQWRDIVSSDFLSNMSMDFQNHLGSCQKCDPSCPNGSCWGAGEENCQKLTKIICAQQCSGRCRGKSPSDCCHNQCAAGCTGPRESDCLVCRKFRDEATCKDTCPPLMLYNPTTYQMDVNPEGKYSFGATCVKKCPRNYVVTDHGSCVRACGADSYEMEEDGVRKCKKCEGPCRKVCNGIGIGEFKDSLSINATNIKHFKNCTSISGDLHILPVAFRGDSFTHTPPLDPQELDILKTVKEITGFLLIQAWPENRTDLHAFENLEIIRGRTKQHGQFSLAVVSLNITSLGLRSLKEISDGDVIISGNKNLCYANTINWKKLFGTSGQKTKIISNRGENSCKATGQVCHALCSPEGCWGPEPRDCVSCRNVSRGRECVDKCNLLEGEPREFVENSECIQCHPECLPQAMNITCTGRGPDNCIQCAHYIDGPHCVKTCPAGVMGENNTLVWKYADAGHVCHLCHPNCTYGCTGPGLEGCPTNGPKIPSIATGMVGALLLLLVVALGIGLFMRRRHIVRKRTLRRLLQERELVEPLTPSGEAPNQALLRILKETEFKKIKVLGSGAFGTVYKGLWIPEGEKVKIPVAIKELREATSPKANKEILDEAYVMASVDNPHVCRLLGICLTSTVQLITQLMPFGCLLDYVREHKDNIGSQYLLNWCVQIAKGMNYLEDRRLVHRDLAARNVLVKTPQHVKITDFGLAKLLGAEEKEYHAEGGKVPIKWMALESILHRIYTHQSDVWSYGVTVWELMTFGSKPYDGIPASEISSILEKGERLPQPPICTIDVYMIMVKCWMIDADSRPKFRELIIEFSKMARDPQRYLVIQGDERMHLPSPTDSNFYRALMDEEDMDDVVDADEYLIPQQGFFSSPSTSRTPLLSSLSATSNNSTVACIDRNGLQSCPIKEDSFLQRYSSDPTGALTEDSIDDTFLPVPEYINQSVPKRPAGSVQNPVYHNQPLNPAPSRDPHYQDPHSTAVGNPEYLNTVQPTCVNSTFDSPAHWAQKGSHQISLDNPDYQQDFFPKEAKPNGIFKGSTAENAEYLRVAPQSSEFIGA
# [8] = biological target: Follistatin-related protein 3 (Homo sapiens) (UniProt O95633); experiment: FSTL3 binders on small-molecule microarrays, primary screen, biochemical, small-molecule microarray, 635 nm fluorescence (AID 1105); conditions: FSTL3 binding, higher = more signal;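 note: score merges emission near 667 nm and signal to noise per printed spot across three slides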
# Sequence of Follistatin-related protein 3 (Homo sapiens) (O95633 whole entry, looked up): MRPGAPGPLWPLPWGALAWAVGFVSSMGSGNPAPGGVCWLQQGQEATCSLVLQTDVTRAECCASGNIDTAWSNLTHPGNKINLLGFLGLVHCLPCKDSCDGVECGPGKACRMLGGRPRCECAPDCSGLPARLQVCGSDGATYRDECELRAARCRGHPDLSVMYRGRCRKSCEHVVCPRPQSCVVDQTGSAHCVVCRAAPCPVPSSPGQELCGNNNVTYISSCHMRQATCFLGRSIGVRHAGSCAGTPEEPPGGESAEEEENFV
# [9] = biological target: Dickkopf-related protein 1 (Homo sapiens) (UniProt O94907); experiment: DKK1 binders on small-molecule microarrays, primary screen, biochemical, small-molecule microarray, 635 nm fluorescence scan (AID 1106); conditions: DKK1 binding, higher = more signal;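 note: score merges emission near 667 nm with signal to noise over three replicate slides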
# Sequence of Dickkopf-related protein 1 (Homo sapiens) (O94907 whole entry, looked up): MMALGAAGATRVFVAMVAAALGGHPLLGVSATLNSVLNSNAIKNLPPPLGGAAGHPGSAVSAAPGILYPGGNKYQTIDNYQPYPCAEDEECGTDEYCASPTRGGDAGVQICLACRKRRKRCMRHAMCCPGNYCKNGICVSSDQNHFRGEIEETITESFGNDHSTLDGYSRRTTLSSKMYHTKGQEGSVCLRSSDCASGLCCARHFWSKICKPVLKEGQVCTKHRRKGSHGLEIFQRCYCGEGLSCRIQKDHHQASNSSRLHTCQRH
# [10] = tested on: Inhibin beta A chain (activin A); experiment: INHBA (activin A) binders on microarrays, primary screen, biochemical, small-molecule microarray, 635 nm fluorescence scan (AID 1107); conditions: small-molecule microarray binding, higher = more signal;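 note: mouse activin A protein probed at 4.33 µg/mL on printed slides; score merges bound-protein fluorescence near 667 nm with spot signal-to-noise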
# [11] = tested on: Human papillomavirus type 1a protein E7 (residues 44-93); experiment: HPV1a E7 fragment binders on microarrays, primary screen, biochemical, small-molecule microarray, residues 44-93, 635 nm fluorescence (AID 1108); conditions: small-molecule microarray binding, fluorescence 635 nm; higher = more signal;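 note: E7 fragment applied at 1 µg/mL in TBST for 1 h at 4 C; score combines spot fluorescence with its signal to noise ratio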
# [12] = modulators of HCV replicon luciferase signal, primary screen, HCV replication inhibitor project, Huh7 cells, luciferase reporter (AID 1109); conditions: 48 h, higher = more signal;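 note: huh7 hepatoma cells harbouring a luciferase neomycin HCV replicon reporter; luciferase luminescence as measure of HCV replicon replication; test concentration not given here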
# [13] = biological target: Left-right determination factor 2 (Homo sapiens) (UniProt O00292); experiment: LEFTY2 binders on small-molecule microarrays, primary screen, biochemical, small-molecule microarray, 635 nm fluorescence scan (AID 1110); conditions: LEFTY2 binding, higher = more signal
# Sequence of Left-right determination factor 2 (Homo sapiens) (O00292 whole entry, looked up): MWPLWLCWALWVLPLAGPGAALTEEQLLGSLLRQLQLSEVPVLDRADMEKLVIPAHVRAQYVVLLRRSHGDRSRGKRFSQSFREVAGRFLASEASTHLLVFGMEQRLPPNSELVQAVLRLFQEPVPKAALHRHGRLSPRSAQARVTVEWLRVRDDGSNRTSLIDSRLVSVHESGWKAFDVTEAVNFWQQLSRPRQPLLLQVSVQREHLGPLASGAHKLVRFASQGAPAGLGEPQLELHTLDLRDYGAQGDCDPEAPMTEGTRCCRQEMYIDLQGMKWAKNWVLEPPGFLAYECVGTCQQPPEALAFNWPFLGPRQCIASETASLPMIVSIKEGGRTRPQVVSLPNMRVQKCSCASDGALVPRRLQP
# [14] = biological target: Calmodulin-1 (Homo sapiens) (UniProt P0DP23); experiment: CALM1 binders on microarrays, EGTA buffer, profiling panel, biochemical, small-molecule microarray, Cy5-labelled CALM1 (AID 1111); conditions: Cy5-CALM1 binding fluorescence, higher = more signal;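 note: labelled calmodulin applied in Tris saline Tween buffer holding calcium plus EGTA and DTT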
# [15] = biological target: Calmodulin-1 (Homo sapiens) (UniProt P0DP23); experiment: calcium-bound CALM1 binders on microarrays, profiling panel, artefact control for SMM control-protein annotation, biochemical, small-molecule microarray, Cy5-labelled CALM1, plus calcium (AID 1112); conditions: Cy5-CALM1 binding fluorescence, higher = more signal;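 note: score merges spot fluorescence with signal to noise from triplicate slides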
# [16] = small-molecule microarray binders of probe aWnt5a, primary screen, biochemical, biotinylated probe, 635/667 nm fluorescence (AID 1113); conditions: higher = more signal;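 note: score merges 667 nm fluorescence intensity with signal-to-noise per printed feature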
# [17] = small-molecule microarray binders of probe aShh, primary screen, biochemical, biotinylated probe, 635/667 nm fluorescence (AID 1114); conditions: higher = more signal;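 note: probe is biotin-labelled aShh protein from a stem cell growth factor screen; measures binding of labelled protein to compounds printed on the slide; score merges feature fluorescence at 667 nm with signal-to-noise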
# [18] = small-molecule microarray binders of probe aNog, primary screen, biochemical, biotinylated probe, 635/667 nm fluorescence (AID 1115); conditions: higher = more signal;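 note: probe is biotinylated aNog protein used at 0.15 µg/mL for 1 h at 4 C; z-score combines 667 nm fluorescence of each spot with its signal to noise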
# [19] = biological target: Torsin-1A-interacting protein 1 (Homo sapiens) (UniProt Q5JTV8); experiment: LAP1 binders from COS7 cell lysate, primary screen, small-molecule microarray, 635/667 nm fluorescence (AID 1116); conditions: COS7-hLAP1 lysate binding, 635 nm fluorescence, higher = more signal
# Sequence of Torsin-1A-interacting protein 1 (Homo sapiens) (Q5JTV8 whole entry, looked up): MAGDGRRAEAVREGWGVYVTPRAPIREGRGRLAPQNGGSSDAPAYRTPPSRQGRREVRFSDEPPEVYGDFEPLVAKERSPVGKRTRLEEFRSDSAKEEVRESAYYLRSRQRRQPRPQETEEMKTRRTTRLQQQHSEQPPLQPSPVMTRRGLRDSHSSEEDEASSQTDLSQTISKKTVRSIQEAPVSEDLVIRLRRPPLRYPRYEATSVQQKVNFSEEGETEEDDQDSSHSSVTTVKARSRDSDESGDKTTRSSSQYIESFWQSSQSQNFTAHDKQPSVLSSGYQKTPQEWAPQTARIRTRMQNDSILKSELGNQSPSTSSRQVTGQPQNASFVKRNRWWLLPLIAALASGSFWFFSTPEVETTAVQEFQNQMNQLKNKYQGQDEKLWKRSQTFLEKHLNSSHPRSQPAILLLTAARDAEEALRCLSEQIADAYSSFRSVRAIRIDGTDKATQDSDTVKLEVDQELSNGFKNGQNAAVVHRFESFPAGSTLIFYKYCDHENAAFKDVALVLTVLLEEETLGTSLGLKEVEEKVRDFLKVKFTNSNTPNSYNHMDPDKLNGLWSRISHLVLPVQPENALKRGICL
# [20] = biological target: Alpha-bungarotoxin (Bungarus multicinctus) (UniProt P60615); experiment: alpha-bungarotoxin binders on microarray, profiling panel, artefact control for SMM control protein annotation, biochemical, small-molecule microarray, Alexa647 label, 635/667 nm fluorescence (AID 1117); conditions: alpha-BTX-A647 binding fluorescence, higher = more signal
# Sequence of Alpha-bungarotoxin (Bungarus multicinctus) (P60615 whole entry, looked up): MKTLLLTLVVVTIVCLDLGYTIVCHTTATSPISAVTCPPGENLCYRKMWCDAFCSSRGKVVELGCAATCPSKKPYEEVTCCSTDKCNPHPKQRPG
Structure (SMILES),composite z-score [1],composite z-score [2],composite z-score [3],z-score [4],composite z-score [5],composite z-score [6],composite z-score [7],composite z-score [8],composite z-score [9],composite z-score [10],composite z-score [11],z-score [12],composite z-score [13],composite z-score [14],composite z-score [15],composite z-score [16],composite z-score [17],composite z-score [18],composite z-score [19],composite z-score [20]
Cc1ccc(N2C(=O)c3ccccc3[C@](C)(C(=O)NC3CC3)[C@@H]2c2ccc(CO)cc2)nc1,-0.168,0.931,0.541,0.466 (inactive),-0.0779,-0.0639,-0.0541,0.44,0.272,1.13,-1.22,0.344,0.129,-2.49,-0.231,-0.0792,-0.341,0.0265,1.26,0.413
Cc1ccc(S[C@]2(C(=O)NCCN3CCOCC3)CC(=O)N(Cc3cc(C(F)(F)F)cc(C(F)(F)F)c3)[C@@H]2c2ccc(CO)cc2)cc1,1.71,0.523,0.866,-0.688 (inactive),-0.703,-1.45,-1.19,-1.15,-1.05,0.156,-0.233,-0.429,-1.13,-0.411,-0.132,-0.175,-0.153,0.455,-0.998,-0.842
C=C(COC)/C(=C/C[C@H](OC(C)=O)c1cccc(OCCO)c1)c1cc(C(=O)OC)ccc1OC,0.84,0.0919,-0.143,-4.8 (inactive),1.21,0.656,0.0086,1.33,1.47,0.981,-0.109,-4.08,0.38,-0.547,-0.377,-0.0556,-0.0146,-0.201,0.188,-0.284
Cc1ccc(N2C(=O)c3ccccc3[C@](C)(C(=O)NCC(F)(F)F)[C@@H]2c2ccc(CO)cc2)nc1,0.919,0.421,0.949,0.21 (inactive),-0.975,-1.29,-1.27,-1.82,-1.15,-0.528,-2.53,0.208,-1.47,-0.538,0.733,-0.132,-0.291,-0.136,-0.438,-1.58
CC(C)(C)OC(=O)CC[C@@]12N=C(c3ccc(OCCCO)cc3)O[C@@H]1c1ccccc1CN(Cc1ccccc1)C2=O,1.39,0.578,0.505,-0.0992 (inactive),1.14,1.19,0.12,0.459,0.388,0.682,0.33,-2.92,-0.152,0.927,0.368,-0.0981,1.23,0.36,0.886,0.941
CCN(CC)c1ccc(N2CC=CC34O[C@@H]5C=CCOC(=O)[C@@H]5[C@H]3C(=O)N(C(CO)C(C)C)[C@@H]4C2=O)cc1 (stereo not given in full),-0.0952,-0.239,-0.202,-0.133 (inactive),-0.608,-0.142,-1.01,-0.586,0.0041,0.761,-0.825,-0.496,-0.827,-0.647,-0.752,-0.129,-0.0626,-0.481,-0.257,-0.274
C=C(COC)C(=O)CC[C@H](OC(=O)c1ccccc1-c1ccccc1C(=O)O)c1ccccc1OCCO,1.52,-0.227,-0.053,-0.51 (inactive),0.595,0.264,-0.124,0.159,0.307,1.1,-0.15,-1.46,0.273,0.209,-0.749,-0.118,0.267,0.0707,0.423,0.737
C=CCC(OC(C)=O)[C@@H]1[C@@H](N(Cc2cccc3ccccc23)C(=O)c2cccc3ccccc23)c2cc(OCCCO)ccc2N1C(=O)Cc1ccc(OC)cc1 (stereo not given in full),0.387,0.15,0.213,-2.53 (inactive),0.481,0.311,0.129,0.478,0.388,1.18,-0.37,-0.348,0.384,0.293,0.394,-0.0107,0.0284,0.466,0.703,0.549
CCCCC(=C=CC[C@@H](O)c1ccc(OCCO)cc1)C[C@@H](O)c1cc(Cl)cc(Cl)c1O,0.157,0.279,0.577,-2 (inactive),0.697,-0.167,-0.723,-0.0492,-0.344,0.588,-0.258,-1.99,-0.0836,0.863,0.83,-0.124,-0.221,0.342,0.497,0.166
COC(=O)c1c2oc(c1C(=O)OC)C(=O)N[C@@H](C(C)C)Cn1nncc1C1(CCCCC1)NC(=O)N[C@H](CO)CC2,1.54,-0.212,0.0273,-1.44 (inactive),-0.0613,-0.96,-0.193,-0.232,-0.074,0.31,-0.683,0.862,-0.0834,0.401,-0.102,-0.148,0.0899,-0.0207,0.368,1.29
O=C1O[C@H](c2ccccc2)[C@H](c2ccccc2)N2[C@H]1[C@@H](C(=O)Nc1nc3ccccc3s1)[C@]1(C(=O)Nc3ccc(C#CCCO)cc31)[C@H]2c1ccccc1OCCO,1.35,0.676,0.784,-0.0121 (inactive),0.545,1.31,0.289,0.892,0.328,0.793,0.793,-1.79,0.537,1.74,0.439,0.0849,0.355,1.3,1.26,1.97
